According to PMC5540273 (PLoS ONE, 2017):

Columns and labels:
Details in all cases: concentration: 1 μM, replicates: in singlicate; n = 1
[1] = test system: BMPR1A
[2] = test system: BMPR1B
[3] = test system: BMPR2
[4] = test system: BMX
[5] = test system: BRAF
[6] = test system: T1, BRK
T1 construct: gene PTK6

[7] = test system: BRSK1
[8] = test system: BRSK2
[9] = test system: BTK
[10] = test system: BUB1
[11] = test system: CAMK1B
[12] = test system: CAMK1D
[13] = test system: CAMK1G
[14] = test system: CAMK1
[15] = test system: CAMK2A
[16] = test system: CAMK2B
[17] = test system: CAMK2D
[18] = test system: CAMK2G
[19] = test system: CAMK4
[20] = test system: CAMKK1
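Also: KINOMEscan kinase panel screen.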

Compound | %Inh [1] [%] | %Inh [2] [%] | %Inh [3] [%] | %Inh [4] [%] | %Inh [5] [%] | %Inh [6] [%] | %Inh [7] [%] | %Inh [8] [%] | %Inh [9] [%] | %Inh [10] [%] | %Inh [11] [%] | %Inh [12] [%] | %Inh [13] [%] | %Inh [14] [%] | %Inh [15] [%] | %Inh [16] [%] | %Inh [17] [%] | %Inh [18] [%] | %Inh [19] [%] | %Inh [20] [%]
Cc1cc(NCC(c2ccccc2)c2ccccc2)nc(NCc2ccc(C(F)(F)F)cc2)n1 [GW497681] | 0 | 0 | 14 | 18 | 0 | 2 | 0 | 0 | 0 | 35 | 0 | 17 | 3 | 12 | 0 | 0 | 13 | 25 | 0 | 5
CCn1c(-c2cccnc2O)nc2cnccc21 [SB-736715] | 0 | 0 | 0 | 0 | 0 | 0 | 0 | 0 | 0 | 6 | 30 | 0 | 0 | 0 | 0 | 0 | 0 | 0 | 0 | 2
Fc1cc(Cl)ccc1Nc1ccnc2cc(I)ccc12 [GW551191] | 0 | 0 | 8 | 0 | 12 | 19 | 2 | 0 | 0 | 54 | 5 | 0 | 0 | 0 | 0 | 0 | 1 | 14 | 0 | 0
COc1ccc(Nc2nccc(NCCNC(=O)Nc3ccccc3F)n2)cc1 [GSK1379901] | 0 | 0 | 6 | 2 | 0 | 36 | 16 | 0 | 0 | 53 | 35 | 3 | 69 | 1 | 0 | 0 | 51 | 13 | 0 | 0
Fc1cccc(COc2nnc(-c3ccc4c(c3)CCO4)o2)c1 | 0 | 6 | 18 | 0 | 0 | 0 | 0 | 6 | 17 | 20 | 0 | 0 | 12 | 18 | 0 | 6 | 0 | 7 | 0 | 8
COC(=O)c1c(-c2ccccc2)c2cc(OC)ccc2c(=O)n1Cc1ccccc1 | 0 | 0 | 0 | 9 | 89 | 0 | 9 | 6 | 54 | 21 | 0 | 20 | 20 | 19 | 15 | 0 | 13 | 18 | 0 | 16
Cl.Oc1ccc(-c2nc(-c3ccccc3)[nH]c2-c2ccncc2)cc1 [SB-428218] | 0 | 0 | 20 | 0 | 60 | 26 | 0 | 0 | 21 | 93 | 24 | 0 | 2 | 2 | 0 | 0 | 9 | 29 | 0 | 18
Cc1cc(N2Cc3ccccc3C2)nc(Nc2ccc(S(=O)(=O)N3CCOCC3)cc2)n1.Cl [GSK1669917] | 0 | 0 | 0 | 11 | 0 | 38 | 0 | 0 | 0 | 21 | 4 | 9 | 0 | 5 | 0 | 0 | 2 | 20 | 0 | 0
Fc1cc(Cl)ccc1Nc1ccnc2cc(-c3ccc(CN4CCCCC4)o3)ccc12 [GW560116] | 0 | 0 | 0 | 0 | 0 | 14 | 2 | 0 | 0 | 26 | 0 | 8 | 0 | 3 | 0 | 0 | 8 | 26 | 0 | 4
O=C(Nc1ccc2c(c1)OCO2)NC1CCN(c2ccnc(Nc3ccc(F)cc3)n2)C1 (stereo not drawn) [GSK1379724] | 0 | 0 | 18 | 5 | 1 | 16 | 0 | 0 | 0 | 24 | 16 | 30 | 23 | 35 | 0 | 0 | 15 | 13 | 1 | 9
COc1ccccc1CNC(=O)c1cc(C(=O)c2ccccc2C)c[nH]1 [GSK364507] | 4 | 0 | 7 | 8 | 0 | 12 | 0 | 95.2 | 0 | 33 | 7 | 0 | 0 | 9 | 0 | 0 | 0 | 12 | 0 | 7
COc1cc2nccc(Nc3ccc(NC(=O)c4ccc(C)cc4)c(O)c3)c2cc1OC.Cl [GW440132] | 1 | 0 | 0 | 22 | 0 | 36 | 0 | 3 | 32 | 31 | 0 | 20 | 6 | 15 | 0 | 0 | 17 | 35 | 0 | 0
O=C(Nc1n[nH]c2cc(-c3cccc(F)c3F)ccc12)C1CC1 [SB-733894] | 31 | 31 | 52 | 0 | 0 | 0 | 54 | 58 | 0 | 0 | 0 | 12 | 100 | 26 | 19 | 13 | 1 | 7 | 0 | 8
O=C1NC(=O)C(N2CCc3ccccc32)=C1c1ccccc1Cl [SB-373598] | 0 | 8 | 100 | 29 | 1 | 24 | 12 | 9 | 0 | 16 | 41 | 65 | 0 | 67 | 20 | 0 | 18 | 22 | 10 | 4
Cn1cncc1-c1ccc2ncnc(Nc3ccc(OCc4ccccc4)cc3)c2c1 [GW320571] | 17 | 0 | 0 | 28 | 3 | 15 | 0 | 0 | 0 | 26 | 11 | 23 | 16 | 23 | 0 | 0 | 9 | 10 | 23 | 0
CN1C(=O)C(Nc2ccc(Cl)c(C(=O)O)c2)=C(c2ccc(Cl)cc2)C1=O [SB-404290] | 4 | 0 | 25 | 0 | 0 | 0 | 0 | 0 | 0 | 0 | 0 | 17 | 100 | 22 | 17 | 0 | 0 | 18 | 0 | 0
CS(=O)(=O)c1ccc(-c2nc3n(c2-c2ccncc2)CCC3)cc1 [SKF-105942] | 0 | 0 | 0 | 1 | 0 | 15 | 0 | 0 | 0 | 26 | 7 | 0 | 14 | 8 | 0 | 0 | 6 | 6 | 0 | 0
COc1cccc(NC(=O)NC2CCN(c3ccnc(Nc4ccc(F)cc4)n3)C2)c1 (stereo not drawn) [GSK1379721] | 0 | 0 | 7 | 0 | 0 | 0 | 0 | 0 | 0 | 10 | 27 | 12 | 0 | 10 | 0 | 0 | 6 | 22 | 0 | 18
COc1cccc(-c2cc(-c3c[nH]nc3-c3ccccn3)ccn2)c1 [GW680338] | 0 | 0 | 10 | 12 | 12 | 4 | 3 | 0 | 0 | 27 | 22 | 14 | 0 | 0 | 0 | 0 | 16 | 15 | 0 | 0
Cc1ccc(NC(=O)Nc2cccc(Cl)c2)cc1-c1ccc(C(=O)Nc2ccncc2)cc1 [GSK1398468] | 0 | 0 | 0 | 0 | 67 | 13 | 100 | 9 | 0 | 53 | 28 | 13 | 0 | 7 | 0 | 0 | 7 | 27 | 0 | 0
COc1cc(Nc2nccc(N3CCC(NC(=O)Nc4cc(C)ccc4C)C3)n2)cc(OC)c1OC (stereo not drawn) [GSK1379762] | 0 | 0 | 0 | 35 | 7 | 13 | 0 | 0 | 0 | 26 | 14 | 10 | 0 | 17 | 0 | 0 | 0 | 16 | 0 | 21
